Experimental data published in PubChem BioAssay (NCATS).
Records with an inconclusive call do not appear. A call without a number means that no potency is given here. Calls of active or inactive are those of the source. Calls come from the whole dose curve; as a rule, active = well fitted inhibition curve with a large enough effect; inconclusive = small, poorly fitted or top-dose-only effect; inactive = flat fitted curve, though single readings scatter.

Biological target: Calcium and integrin-binding protein 1 (Homo sapiens) (UniProt Q99828)
Assay: Primary qHTS for Identification of Calcium Integrin Binding Protein 1 (CIB1) Competitor (AID 1508620)
Conditions: CIB1-GST / FITC-alphaIIb peptide fluorescence polarization; series mostly up to 114 µM
Text: Assay Provider: Ulhas P. Naik, PhD Sidney Kimmel Medical College Thomas Jefferson University, Philadelphia, PA Primary function of platelets is to maintain hemostasis. At the site of vascular injury, platelets adhere to adhesive proteins such as collagen and von Willebrand factor. Adherent platelets are activated and generate soluble platelet agonists such as thrombin, ADP and thromboxane A2. Following exposure of circulating platelets to these agonists, results in platelet shape change, granule secretion and activation of platelet integrin alphaIIb-beta3. Ligand binding to activated integrin alphaIIb-beta3 triggers outside-in signaling, leading to platelet aggregation, stabilization of platelet plug, and clot retraction. Upon atherosclerotic plaque rupture also causes platelet plug formation, which underlies a number of cardiovascular diseases such as myocardial infraction and stroke. A number of anti-platelet drugs such as aspirin, clopidogrel, prasugrel, vorapaxar, and eptifibatide are currently available to prevent the thrombotic complications. However, these anti-platelet agents have several limitations including inherent variability in individual responses, developing resistance, and serious bleeding side effects. For these reasons they are not suitable for long-term protection. Based on the experiences with current anti-platelet drugs, it appears that the most useful therapeutic approach is to intersect the secondary responses such as integrin outside-in signaling or recruitment of platelets by TxA2 and secreted ADP. Compounds, which can largely preserve the primary hemostatic function of platelets but inhibit secondary response will be most desired therapeutic agents for treatment of cardiovascular disease. CIB1 is a calcium integrin binding protein, which specifically interact with the alphaIIb subunit of integrin alphaIIb-beta3. Binding of CIB1 to alphaIIb regulates the outside-in signaling in platelets, which is needed for thrombus stabilization and thrombus growth. […] Therefore, we propose that discovery of a small molecule that can prevent the association of CIB1 and alphaIIb-beta3 will be a potential anti-platelet agent that can block the thrombus formation without undue effect on hemostasis. Reference: [1] Naik MU, Nigam A, Manrai P, et al. CIB1 deficiency results in impaired thrombosis: the potential role of CIB1 in outside-in signaling through integrin alpha IIb beta 3. J Thromb Haemost.
PROTOCOL TABLES SEQUENCE No. (1, 2, 3, etc.); […] (e.g., Cells, Incubation, Reagent, etc.); VALUE and DESCRIPTION. 1; Reagent; 3 uL; Protein or buffer (4/3x) 2; Compound; 46 nL; Control inhibitor / compound library 3; Time; 15 min; Room temperature incubation 4; Reagent; 1 uL; Fluorescent labeled peptide (4x) 5; Time; 1000 rpm; Centrifuge 6; Time; 15 min; Room temperature incubation 7; Detection; Ex 480/ Em 540; ViewLux Fluorescence Read NOTES (numbers refer to sequence above) 1; Protein Mixture: C1B1-GST (final concentrations of 1 uM). […] 3; Room temperature incubation. 4; Fluorescent Labeled Peptide: FITC-aIIb (final concentration of 100 nM). Sequence of alphaIIb peptide: Acetyl-[…]-FITC (purity is 95.83%). 5; Centrifuge 1000 rpm (164 g) for 15 seconds. 6; Room temperature incubation. 7; ViewLux Fluorescent Polization Read: excitation = 480(20) / emission = 540(25) S and P; FITC Dichroic mirror.
Potency is the fitted concentration of half-maximal effect.

Sequence of Calcium and integrin-binding protein 1 (Homo sapiens) (Q99828 whole entry, looked up): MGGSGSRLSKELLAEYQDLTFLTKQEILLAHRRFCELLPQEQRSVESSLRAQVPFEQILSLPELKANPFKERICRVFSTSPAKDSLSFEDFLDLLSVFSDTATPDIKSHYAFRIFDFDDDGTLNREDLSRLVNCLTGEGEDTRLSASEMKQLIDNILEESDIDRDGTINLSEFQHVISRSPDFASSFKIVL

SMILES	Potency
NP(N)(=O)NC(=O)c1ccc(F)cc1	inactive
O=c1[nH]c2ccccc2n1CCCN1CCC(n2c(=O)[nH]c3cc(Cl)ccc32)CC1	inactive
Cc1cccc(C)c1NC(=O)CN1CCCC1=O	inactive
C#CCN(C)[C@H](C)Cc1ccccc1	inactive
CNCC(O)c1ccc(O)cc1 (stereo not given)	inactive
CC(C)(N)Cc1ccc(Cl)cc1	inactive
C=C1C[C@@H]2[C@H](CC[C@]3(C)C(=O)CC[C@@H]23)[C@@]2(C)C=CC(=O)C=C12	inactive
CCCC1CCCCN1 (stereo not given)	inactive
Cc1ccc(-c2nc3ccc(C)cn3c2CC(=O)N(C)C)cc1	inactive
CC(C)=CCOc1c2occc2cc2ccc(=O)oc12	inactive
Oc1ccccc1-c1ccccc1	inactive
Cc1cccc(C)c1NC1=NCCCS1	inactive
COc1ccc2c(c1OC)CN1CCc3cc4c(cc3C1C2)OCO4 (stereo not given)	inactive
Cc1ccc2c(c1)C1CN(C)CCC1N2 (stereo not given)	inactive
Cc1sc2c(c1C)C(c1ccc(Cl)cc1)=N[C@@H](CC(=O)OC(C)(C)C)c1nnc(C)n1-2	inactive
CN(C)CCc1ccc(O)cc1	inactive
C[C@@H]1[C@@H](C(=O)C[C@H]2O[C@@H]3O[C@]4(C)CC[C@@H]5[C@H](C)CC[C@@H]([C@H]2C)[C@@]35OO4)O[C@@H]2O[C@]3(C)CC[C@H]4[C@H](C)CC[C@@H]1[C@@]24OO3	inactive
NCC1(CC(=O)O)CCCCC1	inactive
CCC1(C2=NCCN2)Cc2ccccc2O1 (stereo not given)	inactive
NN=C(N)N	inactive

SMILES	Potency
NCC(O)c1ccc(O)cc1 (stereo not given)	inactive
N[C@@H]1C[C@H]1c1ccccc1	inactive
c1ccc(C2CC2)c(OCC2=NCCN2)c1	inactive
CC(CCc1ccccc1)NC(C)C(O)c1ccc(O)cc1 (stereo not given)	inactive
Clc1ccc(COC(Cn2ccnc2)c2ccc(Cl)cc2Cl)cc1 (stereo not given)	inactive
CCCN1CCC[C@@H]2Cc3nc(N)ncc3C[C@H]21	inactive
CC(C)(C)CC(C)(C)c1ccc(O)cc1	inactive
Oc1ccc(Cl)cc1Cc1ccccc1	inactive
O=C(NC(O)C(Cl)(Cl)Cl)NC(O)C(Cl)(Cl)Cl (stereo not given)	inactive
Clc1ccc(CCC(Cn2ccnc2)Sc2c(Cl)cccc2Cl)cc1 (stereo not given)	inactive
CC[C@@H](CO)NC(=O)[C@@H]1C=C2c3cccc4c3c(cn4C)C[C@H]2N(C)C1	44.7 µM (active)
CN1C(=S)CN=C(c2ccccc2)c2cc(Cl)ccc21	inactive
O=C1NCN(c2ccccc2)C12CCN(CC1COc3ccccc3O1)CC2 (stereo not given)	inactive
CN1CCN(C(=O)O[C@H]2c3nccnc3C(=O)N2c2ccc(Cl)cn2)CC1	inactive
c1ccc2c(c1)Nc1ccccc1S2	inactive
C[C@]12CCC(=O)C(O)=C1CC[C@@H]1[C@@H]2CC[C@]2(C)C(=O)CC[C@@H]12	inactive
CN(C)[C@@H]1C(=O)C(C(N)=O)=C(O)[C@@]2(O)C(=O)C3=C(O)c4c(O)cccc4[C@@](C)(O)[C@H]3C[C@@H]12	inactive
Nc1ccncc1	inactive
O=P1(NCCCl)OCCCN1CCCl (stereo not given)	inactive
Oc1cccc2cccnc12	inactive
